This is a sample that favours compounds with a hit; in the whole collection about 9.5% have one here.
Tau FP inhib: blocks human tau fibril formation measured by polarization | P10636 | K18 P301L tau heparin fibrillization, Alexa594 FP, 6 h | Potency, µM (doses to about 57.7 µM), for the others: at the highest dose activity, negative = inhibition, actives largely listed as inhibitors | 280,000 compounds, 0.39% hits; also: nearly all actives have a fitted effect of over 55% in size
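Steps: dispense K18 P301L tau (15 uM plus 0.24 uM Alexa 594 tracer, final) in pH 7 sodium acetate; add compound; add heparin (20 uM final); incubate 6 hr, 37 C; add ThT (30 uM final); after 1 hr ambient, read FP.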
NPSR antag: antagonists of human neuropeptide S receptor cAMP signaling | Q6W5P4 | CHO-NPSR cells, cAMP TR-FRET, antagonist mode | Potency, µM (top dose mostly 38.3 µM), for inactives: at the top dose activity change, negative = inhibition, most hits filed as inhibitors | 220,000 compounds, 1% hits; also: nearly all actives have a fitted effect of over 50% in size
Target sequence (Q6W5P4 whole entry, looked up): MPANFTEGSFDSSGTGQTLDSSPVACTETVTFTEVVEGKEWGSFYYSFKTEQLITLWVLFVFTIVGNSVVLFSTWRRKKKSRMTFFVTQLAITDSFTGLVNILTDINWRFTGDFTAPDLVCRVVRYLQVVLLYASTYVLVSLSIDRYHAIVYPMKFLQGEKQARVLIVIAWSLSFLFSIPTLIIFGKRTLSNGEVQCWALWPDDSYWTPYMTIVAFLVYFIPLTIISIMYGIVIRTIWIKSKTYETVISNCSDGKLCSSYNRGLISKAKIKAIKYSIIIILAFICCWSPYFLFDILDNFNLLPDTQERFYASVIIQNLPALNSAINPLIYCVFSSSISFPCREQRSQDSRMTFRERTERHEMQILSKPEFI
Tau ThT inhib: blocks human tau fibril formation measured by thioflavin T | P10636 | recombinant tau K18 P301L, heparin-induced fibrillization, ThT fluorescence | Potency, µM (titrated, usually from 57.4 µM), for inactives: at the highest dose activity, negative = inhibition, most hits filed as inhibitors | 270,000 compounds, 2.1% hits | AID 1460; also: nearly all actives have a fitted effect of over 55% in size
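K18 P301L tau (15 uM + 0.24 uM Alexa 594-tagged), heparin 20 uM, NaOAc pH 7, 6 h 37 C; ThT 30 uM, 1 h RT, ex 450/em 510 nm.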
HPGD block: HPGD (human) dehydrogenase inhibition; purified HPGD, NADH fluorescence kinetic, PGE2 substrate; Potency, µM, for inactives: at the top dose activity change, negative = inhibition, hits mostly inhibitors; 150,000 compounds, 4.3% hits; AID 894; active = well fitted inhibition curve with a large enough effect, not every such curve was filed as active; inconclusive = small, poorly fitted or top-dose-only effect, or another doubt; inactive = no such curve, though single readings can be large or run the other way
Target sequence (P15428 whole entry, looked up): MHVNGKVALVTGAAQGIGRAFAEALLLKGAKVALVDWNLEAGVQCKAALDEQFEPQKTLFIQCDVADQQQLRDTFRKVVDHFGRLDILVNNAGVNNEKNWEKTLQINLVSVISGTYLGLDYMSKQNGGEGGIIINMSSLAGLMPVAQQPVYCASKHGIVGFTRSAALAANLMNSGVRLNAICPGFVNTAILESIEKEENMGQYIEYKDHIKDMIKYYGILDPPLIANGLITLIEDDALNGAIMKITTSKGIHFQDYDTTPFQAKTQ
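20 nM HPGD preincubated 15 min at room temperature with compound in 50 mM Tris-HCl pH 8, 0.01% Tween 20. Started with 1 mM NAD+ and 30 uM prostaglandin E2; NADH fluorescence (360/450 nm) read 5 times over 30-s intervals, last minus first.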
ALDH1A1 inh: inhibitors of human aldehyde dehydrogenase 1A1 | P00352 | Purified ALDH1A1, NADH fluorescence, propionaldehyde substrate | Potency, µM (highest dose often 75.3 µM), inactives show top-dose activity, negative = inhibition, usual class: inhibitors | 220,000 compounds, 7.3% hits | AID 1030; active = well fitted inhibition curve with a large enough effect, not every such curve was filed as active; inconclusive = small, poorly fitted or top-dose-only effect, or another doubt; inactive = no such curve, though single readings can be large or run the other way;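 also: plate controls were no enzyme wells and a reference inhibitor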
Tau fluor counter: counter-screen for tau fibril formation inhibitors. tau K18 P301L Alexa594 fluorescence, heparin fibrillization. Potency, µM (doses to about 57.7 µM), for the others: top-dose activity change, negative = decrease. 280,000 compounds, 0.93% hits. AID 1463; also: nearly all actives have a fitted effect of over 55% in size
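Human tau K18 P301L (15 uM unlabeled, 0.24 uM Alexa 594-labeled) in 100 mM sodium acetate pH 7 with 20 uM heparin, 6 hr at 37 C. ThT 30 uM added, 1 hr ambient; Alexa 594 FP and total fluorescence read at 555/632 nm.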
The depositor's hits bear a star; ? = inconclusive; . = not tested or not shown; ! = not confirmed by another sample; [ ] = dose if it differs, or a comment. Unless noted, calls follow the shape of the dose curve; as a rule, active = well fitted curve in the direction sought with a large enough effect; inconclusive = small, poorly fitted or top-dose-only effect, or another doubt; inactive = no such curve, though single readings can be large; an effect the other way counts as inactive or inconclusive. Unless noted, % is scaled to controls: 0 for no effect and ±100 for the full control effect; potency is read from the fitted curve at half-maximal effect.

SMILES	Tau FP inhib	NPSR antag	Tau ThT inhib	HPGD block	ALDH1A1 inh	Tau fluor counter
CC(C)(C)N1C(=O)[C@H]2[C@H]3[C@H](O)[C@H](O)C/C(=N/NC(=O)OCc4ccccc4)[C@@H]3CC[C@@H]2C1=O	0%[11.6 µM]	.	-7%[11.5 µM]	.	-8%[13.5 µM]	2%[11.6 µM]
Cc1ccc(S(=O)(=O)NCCNC(=O)c2ccccc2)cc1	3%	3%[46.1 µM]	-4%	-4%	-4%	2%
Cc1[nH][nH]c(=O)c1C(c1ccc(-c2ccc(Cl)cc2Cl)o1)c1c(C)[nH][nH]c1=O	?	-4%[46.1 µM]	11µM*	?	?	-28%
Nc1ccc(C(=O)c2cccs2)cc1	-3%	5%	4%	22µM*	-1%	6%
Cc1cccc(NC(=O)Cn2c(=O)c3cccn3c3ccccc32)c1C	18µM*	.	-10%	.	.	?
O=C(Nc1ccc(Oc2cccc(C(F)(F)F)c2)nc1)c1ccco1	-7%	7%	1%	.	40µM*	8%
O=C(N/N=C1\CCS(=O)(=O)c2ccc(F)cc21)c1ccc(O)cc1	-3%	5%	2%	.	.	-4%
S=C(NNc1ccnc2cc(Cl)ccc12)Nc1ccccc1Cl	5%	-15%	15%	25µM*	?	-2%
CC(=NCc1cccc(Cl)c1)c1nc(-c2ccco2)oc1O	8%	-4%	-13%	-15%	18µM*	-28%
COc1ccc2c(c1)S/C(=C\C(=O)c1ccncc1)N2C	6%	-29%[46.1 µM]	?	28µM*	14µM*	1%
N#Cc1cc2c(nc1SCC(=O)Nc1sc3c(c1C#N)CCC3)CCCC2	10%	?	?	-24%	?	-6%
CC1=NN(c2nc(-c3ccc(C)cc3)cs2)C(=O)C1N=Nc1ccc2ccccc2c1 (stereo unspecified)	-9%	0%[46.1 µM]	1.4µM*	-16%	?	-23%
O=C(COC(=O)c1cc(-c2cccs2)nc2ccccc12)NCc1ccco1	20µM*	-20%[46.1 µM]	16µM*	?	?	-26%
COC(=O)N1[C@H](Cc2ccccc2)C=C[C@]1(C)C(=O)NCc1ccc(N(C)C)cc1	11%	.	-7%	-8%	?	-11%
N#Cc1ccc(NC(=O)Nc2ccc(Oc3ccc(NC(=O)Nc4ccc(C#N)cc4)cc3)cc2)cc1	?	54%	?	.	-11%	7.9µM*[quencher]
COc1ccc(/C=N/NC(=O)c2nn(-c3ccccc3)c(=O)c3c(N)scc23)cc1	?	-14%[46.1 µM]	14µM*	28µM*	28µM*	?
Oc1ccc(NC(=S)N=Nc2c(O)[nH]c3ccc(Br)cc23)cc1	-2%	?	5µM*	.	-7%	16µM*[quencher]
O=S(=O)(Nc1ccc(S(=O)(=O)N2CCOCC2)cc1)c1ccccc1	-3%	-8%[46.1 µM]	0%	2%	5%	-2%
Cc1c(C(=O)O)c(=S)sn1CCOc1ccccc1	-7%	-3%[46.1 µM]	-6%	18µM*	-8%	-5%
CC(=O)OCC(=O)[C@@]12OC3(CCCC3)OC1CC1C3CCC4=CC(=O)C=C[C@@]4(C)[C@]3(F)C(O)C[C@]12C (stereo partly specified)	?	.	0%	-7%	-3%	-17%
Cc1ccc(NS(=O)(=O)c2cc(NC(=O)c3ccc4c(c3)NC(=O)CS4)ccc2Cl)c(C)c1	25µM*	-35%	-13%	.	10µM*	?
O=C(CCc1ccccc1)NNC(=O)Cc1ccc(Cl)cc1	-1%	9%	-4%	.	-3%	-3%
CN1CCN(C(=S)c2ccc(Br)cc2)CC1	10%	-7%[46.1 µM]	3%	.	-39%	-5%
CCn1c(SCC(=O)c2cc(OC)ccc2OC)nnc1C(C)C	-3%	-3%[46.1 µM]	-10%	-16%	28µM*	5%
N#CC1=C(N)C(C#N)(C#N)C(c2cccnc2)C2COCC=C12 (stereo unspecified)	?	3%[46.1 µM]	?	28µM*	4%	-15%
SMILES	Tau FP inhib	NPSR antag	Tau ThT inhib	HPGD block	ALDH1A1 inh	Tau fluor counter
COC(=O)c1ccc(NC(=O)CSC2=NCCN2)cc1	-14%	9%[46.1 µM]	?	-7%	-17%	3%
Cc1ccc(C(=O)NCc2ccccc2)cc1NC(=O)c1nsc2ccccc12	1%	.	-1%	.	.	-19%
CCOC(=O)CN1C(=O)N[C@@H](c2ccc(Br)cc2)C(C(=O)OC)=C1C	-2%[11.6 µM]	-9%	3%[11.5 µM]	1%	-3%[13.5 µM]	-4%[11.6 µM]
CCCCCCCCCCCCCc1ccco1	-9%	.	-1%	-8%	-3%	-6%
CC(C)(C)OC(=O)N1CCC[C@H]1c1nnc(SC/C=C/c2ccccc2)o1	3%	-24%[46.1 µM]	-1%	.	22µM*	1%
CC(=O)Nc1sc(NC(=O)c2ccc([N+](=O)[O-])cc2)nc1-c1cccs1	2%	20%	7.9µM*	.	.	?
NN1C(=O)/C(=C\c2ccco2)SC1=S	?	1%	32µM*	.	1.3µM*	?
c1ccc2[nH]c(CN3CCCCCC3)nc2c1	1%	10%[46.1 µM]	-8%	-17%	-4%	0%
Cc1cc(NC(=O)CN2CCN(Cc3ccccc3)CC2)nc2c1c(=O)oc1ccccc12	-7%	-1%	-6%	.	3.5µM*	-12%
CCSC1(SCC)N=C(N)C2(C#N)C(c3ccc(OC)c(OC)c3OC)C12C#N (stereo unspecified)	?	?	?	8.9µM*	?	?
O=[N+]([O-])/C=C/c1cn(Cc2ccccc2)c2ccccc12	2%	10µM*	?	-25%	16µM*	-9%
O=C(NNC1CC(=O)N(c2cccc(Cl)c2)C1=O)c1cccs1 (stereo unspecified)	2%	11%	2%	-6%	?	3%
O=c1cc(COc2ccccc2[N+](=O)[O-])nc2sccn12	-7%	8%	?	.	?	-25%
Cc1ccc(S(=O)(=O)NCCNC(=O)N2CCOCC2)cc1	3%	-6%[46.1 µM]	-9%	-8%	-1%	-11%
Cc1ccc(S(=O)(=O)C2CS(=O)(=O)CC2O)cc1 (stereo unspecified)	7%	-9%[46.1 µM]	6%	-7%	3%	6%
Cc1ccc(S(=O)(=O)N(C(=O)c2ccncc2)c2ccc(OC(=O)c3ccncc3)c3ccccc23)c(C)c1	?	-17%[46.1 µM]	14µM*	28µM*	7.9µM*	?
CSc1cccc(NC(=O)Cc2ccccc2[N+](=O)[O-])c1	?	-2%	-2%	.	35µM*	-19%
COc1ccc(NC(=O)C(=O)N2N=C3CCCCC3C2(O)C(F)(F)F)cc1 (stereo unspecified)	0%	-20%	-5%	.	2.8µM*	-7%
C/C(=N\NC(=O)c1cccc(N/N=C(\C)c2ccco2)c1)c1ccco1	15%	-11%	?	.	?	-28%
Cc1ccc(N(CCCCN2C(=O)c3ccccc3C2=O)C(=O)c2cccc([N+](=O)[O-])c2)cc1	3%	?	-13%	-8%	?	-25%
